This note sets out measurements from ChEMBL document CHEMBL2218924, “A broad activity screen in support of a chemogenomic map for kinase signalling research and drug discovery” (Biochem J, 2013).

Test [1] has as its target T1, Serine/threonine-protein kinase TBK1 (Homo sapiens) (UniProt Q9UHD2).
T1 sequence (whole entry): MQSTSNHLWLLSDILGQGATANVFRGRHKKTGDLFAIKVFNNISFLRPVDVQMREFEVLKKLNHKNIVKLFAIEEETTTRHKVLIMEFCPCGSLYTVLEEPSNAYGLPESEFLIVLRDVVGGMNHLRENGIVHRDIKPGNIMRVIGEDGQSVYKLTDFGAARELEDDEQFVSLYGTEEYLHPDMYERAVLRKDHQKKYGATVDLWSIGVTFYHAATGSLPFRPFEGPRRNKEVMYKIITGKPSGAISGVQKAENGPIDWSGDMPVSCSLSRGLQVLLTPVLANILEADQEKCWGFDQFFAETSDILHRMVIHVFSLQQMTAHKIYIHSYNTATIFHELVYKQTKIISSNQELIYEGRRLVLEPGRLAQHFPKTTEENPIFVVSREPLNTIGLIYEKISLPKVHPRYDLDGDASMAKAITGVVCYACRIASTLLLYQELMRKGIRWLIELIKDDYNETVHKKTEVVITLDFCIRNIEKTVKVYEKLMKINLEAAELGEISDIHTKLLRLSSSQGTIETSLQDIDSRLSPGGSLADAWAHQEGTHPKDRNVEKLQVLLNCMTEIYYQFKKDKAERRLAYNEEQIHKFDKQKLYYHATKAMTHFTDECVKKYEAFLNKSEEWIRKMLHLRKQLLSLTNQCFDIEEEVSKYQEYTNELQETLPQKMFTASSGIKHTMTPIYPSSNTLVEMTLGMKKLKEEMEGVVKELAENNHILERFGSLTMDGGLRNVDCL
The settings on record: at 10 µM.

The target of test [2] is T2, TGF-beta receptor type-1 (Homo sapiens) (UniProt P36897).
T2 sequence (whole entry): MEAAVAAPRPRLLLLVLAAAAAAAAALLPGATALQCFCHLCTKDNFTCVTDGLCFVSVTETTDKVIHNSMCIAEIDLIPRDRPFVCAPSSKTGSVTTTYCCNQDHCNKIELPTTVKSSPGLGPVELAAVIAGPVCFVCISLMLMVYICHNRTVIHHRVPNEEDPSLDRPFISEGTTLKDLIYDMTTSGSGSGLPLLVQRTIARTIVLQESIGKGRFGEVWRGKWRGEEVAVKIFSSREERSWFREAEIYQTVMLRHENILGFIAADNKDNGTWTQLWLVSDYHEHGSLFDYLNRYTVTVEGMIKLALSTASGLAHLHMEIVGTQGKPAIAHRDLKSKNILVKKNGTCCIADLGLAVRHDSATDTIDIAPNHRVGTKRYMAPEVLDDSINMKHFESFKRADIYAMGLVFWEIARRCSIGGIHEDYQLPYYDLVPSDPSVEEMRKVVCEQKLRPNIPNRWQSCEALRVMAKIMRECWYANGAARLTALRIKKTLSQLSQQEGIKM
The settings on record: at 1 µM.

Test [3] addresses T2, TGF-beta receptor type-1 (Homo sapiens). The settings on record: at 10 µM.
For test [4], the target named is Insulin-like growth factor 1 receptor (Homo sapiens) (UniProt P08069). The settings on record: at 1 µM.
The target is the same in test [5]. To be noted: at 10 µM.
The target of test [6] is T3, Inhibitor of nuclear factor kappa-B kinase subunit alpha (Homo sapiens) (UniProt O15111).
T3 sequence (whole entry): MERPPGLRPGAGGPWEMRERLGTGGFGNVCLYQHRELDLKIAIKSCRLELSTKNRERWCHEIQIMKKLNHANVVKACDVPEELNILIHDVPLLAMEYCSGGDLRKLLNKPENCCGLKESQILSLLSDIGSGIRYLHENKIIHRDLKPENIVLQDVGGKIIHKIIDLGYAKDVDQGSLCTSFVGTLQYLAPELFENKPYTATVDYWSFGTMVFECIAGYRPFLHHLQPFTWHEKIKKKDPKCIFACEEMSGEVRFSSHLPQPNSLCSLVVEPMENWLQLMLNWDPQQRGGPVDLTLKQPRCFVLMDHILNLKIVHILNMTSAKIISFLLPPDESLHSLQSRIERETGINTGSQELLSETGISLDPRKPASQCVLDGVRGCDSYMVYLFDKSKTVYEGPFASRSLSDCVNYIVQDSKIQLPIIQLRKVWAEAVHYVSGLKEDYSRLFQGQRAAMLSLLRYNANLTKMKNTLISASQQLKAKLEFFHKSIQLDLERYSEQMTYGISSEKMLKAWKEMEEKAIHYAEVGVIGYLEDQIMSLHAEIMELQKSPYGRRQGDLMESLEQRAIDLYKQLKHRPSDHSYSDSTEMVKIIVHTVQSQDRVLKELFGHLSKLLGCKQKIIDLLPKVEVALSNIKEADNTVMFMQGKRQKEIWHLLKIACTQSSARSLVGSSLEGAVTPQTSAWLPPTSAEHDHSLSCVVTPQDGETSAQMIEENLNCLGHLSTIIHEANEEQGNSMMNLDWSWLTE
To be noted: at 1 µM.

Test [7] deals with T3, Inhibitor of nuclear factor kappa-B kinase subunit alpha (Homo sapiens). To be noted: at 10 µM.
Test [8] concerns the target T4, Inhibitor of nuclear factor kappa-B kinase subunit beta (Homo sapiens) (UniProt O14920).
T4 sequence (whole entry): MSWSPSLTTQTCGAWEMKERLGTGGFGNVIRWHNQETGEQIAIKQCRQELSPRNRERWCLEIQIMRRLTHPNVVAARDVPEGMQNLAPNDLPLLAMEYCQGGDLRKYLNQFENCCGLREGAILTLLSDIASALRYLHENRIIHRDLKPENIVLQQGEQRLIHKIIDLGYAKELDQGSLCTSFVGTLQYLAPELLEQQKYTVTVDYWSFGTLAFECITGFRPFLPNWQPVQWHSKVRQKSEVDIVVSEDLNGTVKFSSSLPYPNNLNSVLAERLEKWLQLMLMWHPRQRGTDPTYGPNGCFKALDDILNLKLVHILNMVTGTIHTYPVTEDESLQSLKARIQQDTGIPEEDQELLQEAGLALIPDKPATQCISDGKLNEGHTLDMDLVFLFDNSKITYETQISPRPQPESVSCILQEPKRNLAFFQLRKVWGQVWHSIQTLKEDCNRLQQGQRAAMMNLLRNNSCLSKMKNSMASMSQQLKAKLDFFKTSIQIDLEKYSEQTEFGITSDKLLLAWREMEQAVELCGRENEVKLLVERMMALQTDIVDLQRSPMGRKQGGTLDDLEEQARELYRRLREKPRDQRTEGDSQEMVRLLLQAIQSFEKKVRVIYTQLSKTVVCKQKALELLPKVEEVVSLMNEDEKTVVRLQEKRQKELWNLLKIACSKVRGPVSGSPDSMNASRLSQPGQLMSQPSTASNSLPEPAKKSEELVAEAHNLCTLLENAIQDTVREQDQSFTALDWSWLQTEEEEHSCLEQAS
The settings on record: at 1 µM.

Test [9] deals with T4, Inhibitor of nuclear factor kappa-B kinase subunit beta (Homo sapiens). The settings on record: at 10 µM.
Test [10] has as its target Insulin receptor (Homo sapiens) (UniProt P06213). To be noted: at 1 µM.

Chain of Insulin-like growth factor 1 receptor (Homo sapiens) (P08069 31-736 limits assumed): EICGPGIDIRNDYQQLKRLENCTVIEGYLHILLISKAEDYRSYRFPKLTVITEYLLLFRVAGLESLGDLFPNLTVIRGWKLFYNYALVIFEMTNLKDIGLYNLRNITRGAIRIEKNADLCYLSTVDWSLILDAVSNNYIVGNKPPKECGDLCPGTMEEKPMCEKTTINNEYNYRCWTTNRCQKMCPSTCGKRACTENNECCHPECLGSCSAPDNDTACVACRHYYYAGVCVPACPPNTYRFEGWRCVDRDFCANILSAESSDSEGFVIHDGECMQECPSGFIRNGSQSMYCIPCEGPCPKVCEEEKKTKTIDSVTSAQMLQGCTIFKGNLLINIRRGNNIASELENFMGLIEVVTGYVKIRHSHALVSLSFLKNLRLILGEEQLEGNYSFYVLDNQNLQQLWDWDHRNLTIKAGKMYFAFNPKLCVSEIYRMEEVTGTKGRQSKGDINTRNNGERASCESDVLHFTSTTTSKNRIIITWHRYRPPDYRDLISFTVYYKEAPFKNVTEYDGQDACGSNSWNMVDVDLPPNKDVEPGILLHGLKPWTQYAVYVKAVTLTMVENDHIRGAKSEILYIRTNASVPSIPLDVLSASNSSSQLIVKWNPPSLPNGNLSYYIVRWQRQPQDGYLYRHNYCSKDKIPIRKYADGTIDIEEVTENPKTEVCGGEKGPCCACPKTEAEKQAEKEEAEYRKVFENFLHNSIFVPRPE
Chain of Insulin-like growth factor 1 receptor (Homo sapiens) (P08069 741-1367 limits assumed): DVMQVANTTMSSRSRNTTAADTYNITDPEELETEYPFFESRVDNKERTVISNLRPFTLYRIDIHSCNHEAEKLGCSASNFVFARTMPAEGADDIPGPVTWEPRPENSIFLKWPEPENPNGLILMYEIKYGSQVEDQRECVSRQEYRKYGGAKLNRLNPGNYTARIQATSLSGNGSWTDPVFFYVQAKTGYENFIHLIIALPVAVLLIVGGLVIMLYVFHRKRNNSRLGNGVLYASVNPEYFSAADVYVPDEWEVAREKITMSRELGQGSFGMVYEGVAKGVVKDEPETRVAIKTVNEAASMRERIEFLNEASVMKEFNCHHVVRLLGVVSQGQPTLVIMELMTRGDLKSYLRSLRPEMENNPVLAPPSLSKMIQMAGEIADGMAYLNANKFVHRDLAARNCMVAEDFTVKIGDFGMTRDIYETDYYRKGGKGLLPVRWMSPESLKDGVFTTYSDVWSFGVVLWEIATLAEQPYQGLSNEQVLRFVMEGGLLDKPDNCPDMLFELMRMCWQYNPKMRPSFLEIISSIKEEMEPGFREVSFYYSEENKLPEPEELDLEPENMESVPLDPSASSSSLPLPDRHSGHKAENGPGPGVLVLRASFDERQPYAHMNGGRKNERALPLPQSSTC
Chain of Insulin receptor (Homo sapiens) (P06213 28-758 limits assumed): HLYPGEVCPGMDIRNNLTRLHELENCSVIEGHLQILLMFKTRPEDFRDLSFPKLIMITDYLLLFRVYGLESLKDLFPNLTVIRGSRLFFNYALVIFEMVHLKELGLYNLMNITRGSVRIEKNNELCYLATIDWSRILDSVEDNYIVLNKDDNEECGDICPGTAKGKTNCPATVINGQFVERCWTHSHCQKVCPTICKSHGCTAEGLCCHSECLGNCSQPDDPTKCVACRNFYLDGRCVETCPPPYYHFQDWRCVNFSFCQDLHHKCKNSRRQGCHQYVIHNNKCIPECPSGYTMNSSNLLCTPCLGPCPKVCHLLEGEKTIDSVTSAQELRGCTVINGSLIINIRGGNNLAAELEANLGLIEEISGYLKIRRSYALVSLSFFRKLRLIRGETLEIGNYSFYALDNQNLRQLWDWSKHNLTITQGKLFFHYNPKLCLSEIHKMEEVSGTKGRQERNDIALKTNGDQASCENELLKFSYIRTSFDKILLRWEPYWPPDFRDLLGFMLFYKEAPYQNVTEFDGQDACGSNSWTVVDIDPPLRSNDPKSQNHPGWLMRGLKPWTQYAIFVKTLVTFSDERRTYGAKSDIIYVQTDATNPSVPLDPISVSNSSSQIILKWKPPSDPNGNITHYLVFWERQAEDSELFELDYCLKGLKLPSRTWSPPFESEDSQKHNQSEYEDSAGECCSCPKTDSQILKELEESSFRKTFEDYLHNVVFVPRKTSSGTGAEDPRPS
Chain of Insulin receptor (Homo sapiens) (P06213 763-1382 limits assumed): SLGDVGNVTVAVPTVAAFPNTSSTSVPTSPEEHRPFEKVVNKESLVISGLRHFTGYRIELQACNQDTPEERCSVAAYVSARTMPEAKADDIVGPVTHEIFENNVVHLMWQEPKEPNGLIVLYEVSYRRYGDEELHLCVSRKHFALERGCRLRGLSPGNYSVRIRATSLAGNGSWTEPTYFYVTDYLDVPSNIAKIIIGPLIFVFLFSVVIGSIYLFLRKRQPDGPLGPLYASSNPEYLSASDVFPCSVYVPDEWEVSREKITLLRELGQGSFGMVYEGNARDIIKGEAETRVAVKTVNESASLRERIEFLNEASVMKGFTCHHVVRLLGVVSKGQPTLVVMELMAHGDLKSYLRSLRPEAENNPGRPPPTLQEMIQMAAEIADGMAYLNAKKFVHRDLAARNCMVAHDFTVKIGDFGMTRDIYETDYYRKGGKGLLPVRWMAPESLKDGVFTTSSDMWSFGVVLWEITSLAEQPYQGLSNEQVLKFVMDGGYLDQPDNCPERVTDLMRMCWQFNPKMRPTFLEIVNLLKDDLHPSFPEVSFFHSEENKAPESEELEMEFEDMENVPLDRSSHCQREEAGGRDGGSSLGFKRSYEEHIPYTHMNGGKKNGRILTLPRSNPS

Consider `O=C1NC(=O)c2cc(Nc3ccc(F)cc3)c(Nc3ccc(F)cc3)cc21`, for which the residual activity in [1] was found to be 54%; in [2] it was 78%; in test [3] it was 76%; in test [4], 90%; in [5] it was 77%; in test [6], 111%. Further, the residual activity turned out to be 113% in [7], 108% in test [8], 95% in test [9] and 115% in [10].

For orientation: residual activity means the signal under treatment as a percentage of the control signal.
